Test systems include SK-MEL-2 melanoma; EKVX NSCLC; SN12C renal; UO-31 renal; TK-10 renal; ACHN renal; CAKI-1 renal; A498 renal; CCRF-CEM leukemia; MOLT-4 leukemia; SR leukemia; RPMI-8226 leukemia; OVCAR-8 ovarian; OVCAR-5 ovarian; OVCAR-4 ovarian; SK-OV-3 ovarian; IGROV1 ovarian; OVCAR-3 ovarian; HS 578T breast; NCI/ADR-RES ovarian.
What all share (assay): NCI-60 one-dose screen, 48 h (100 = growth as untreated, 0 = no growth, -100 = all killed)
What all share (details): 10 µM unless noted

Molecules are shown by their SMILES. The panel holds about 83,000 compounds, 20% with a hit somewhere; the sample as a whole holds those more often.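 Compound tested at a single concentration for 48 hours in 96-well plates; a percent growth value below 10 was scored as active.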 A number with no mark means an inactive call. Active and inactive are the calls of the source.

From PubChem BioAssay (NCI) come the findings set out here.

Turning to `COC(=O)c1sc(-c2ccc(C)cc2)cc1O`, the growth in the experiment with SK-MEL-2 melanoma is 99%; with EKVX NSCLC it was 101%; in the experiment on SN12C renal, 101%; with UO-31 renal it was 94.1%; with TK-10 renal it was 99.2%; in the experiment with ACHN renal, 112%. Moreover, the growth in the experiment with CAKI-1 renal was 94.3%; in the experiment on A498 renal, 98.5%; in the experiment on CCRF-CEM leukemia, 103%; with MOLT-4 leukemia it was 87.7%; in the experiment with SR leukemia, 81.9%; in the experiment on RPMI-8226 leukemia, 103%. Further, the growth in the experiment with OVCAR-8 ovarian is 117%; in the experiment with OVCAR-5 ovarian it was 112%; with OVCAR-4 ovarian it was 91.5%; in the experiment with SK-OV-3 ovarian it was 114%; in the experiment on IGROV1 ovarian it was 100%; with OVCAR-3 ovarian, 99.6%. The growth is 101% in the experiment on HS 578T breast and 99.8% in the experiment with NCI/ADR-RES ovarian.

For the compound `Cc1oc2ccc(O)c(CN3CCCCCC3)c2c1C(=O)Nc1ccc(C(F)(F)F)cc1`, the growth in the experiment on SK-MEL-2 melanoma was 78.4%; in the experiment on EKVX NSCLC, 64.1%; with SN12C renal, 66.7%; in the experiment with UO-31 renal, 40.7%; in the experiment with TK-10 renal it was 81.1%; with ACHN renal it was 68.5%. For the same compound, the growth was 50.5% in the experiment on CAKI-1 renal; 50.5% in the experiment with A498 renal; 65.2% in the experiment with CCRF-CEM leukemia; 64.3% in the experiment with MOLT-4 leukemia; -8.44% (active) in the experiment on SR leukemia; 75.1% in the experiment on RPMI-8226 leukemia. In addition, the growth is 66.3% in the experiment with OVCAR-8 ovarian; 85.8% with OVCAR-5 ovarian; 58.6% in the experiment on OVCAR-4 ovarian; 76.3% in the experiment on SK-OV-3 ovarian; 54.3% in the experiment with IGROV1 ovarian; 62% in the experiment on OVCAR-3 ovarian. For the same compound, the growth in the experiment on HS 578T breast is 65.5%; in the experiment on NCI/ADR-RES ovarian, 53.6%.

Consider `Cn1cc(-c2nc(-c3c[nH]c4ccncc34)cs2)c2cc(F)ccc21`, for which the growth is -58.7% (active) with SK-MEL-2 melanoma; -75.4% (active) with EKVX NSCLC; -87.9% (active) in the experiment on SN12C renal; -93.2% (active) in the experiment on UO-31 renal; -49.3% (active) in the experiment with TK-10 renal; -99.6% (active) with ACHN renal. In addition, the growth in the experiment with CAKI-1 renal is -90.9% (active); in the experiment with A498 renal it was -63.5% (active); with CCRF-CEM leukemia it was -41.6% (active); in the experiment with MOLT-4 leukemia it was -58.3% (active); in the experiment on SR leukemia it was -36.8% (active); in the experiment with RPMI-8226 leukemia, -36.5% (active). Further, the growth was -60.1% (active) with OVCAR-8 ovarian; -91.1% (active) in the experiment with OVCAR-5 ovarian; -54.4% (active) in the experiment on OVCAR-4 ovarian; 62.1% in the experiment with SK-OV-3 ovarian; -87.2% (active) with IGROV1 ovarian; -94.7% (active) in the experiment on OVCAR-3 ovarian. For the same compound, the growth is -44.9% (active) in the experiment with HS 578T breast and -73.7% (active) with NCI/ADR-RES ovarian.

Regarding `COc1ccc(C(c2cc(OC)c(OC)c(OC)c2)n2cncn2)cc1O` (stereo not given), the growth with SK-MEL-2 melanoma is 55.9%; in the experiment with EKVX NSCLC, 39.8%; in the experiment on SN12C renal, 39.3%; in the experiment on UO-31 renal, 58%; with TK-10 renal, 61.3%; with ACHN renal it was 52.4%. Besides, the growth is 40.4% in the experiment on CAKI-1 renal; 9.66% (active) with A498 renal; 9.34% (active) in the experiment on CCRF-CEM leukemia; 16.7% in the experiment with MOLT-4 leukemia; 7.03% (active) in the experiment with SR leukemia; 20.7% with RPMI-8226 leukemia. For the same compound, the growth was 13.4% in the experiment with OVCAR-8 ovarian; 73% with OVCAR-5 ovarian; 72.1% in the experiment on OVCAR-4 ovarian; 20.3% with SK-OV-3 ovarian; 49.2% with IGROV1 ovarian; 1.74% (active) in the experiment with OVCAR-3 ovarian. Also, the growth in the experiment with HS 578T breast was 31.3%; in the experiment on NCI/ADR-RES ovarian, 1.8% (active).

`[2H]C([2H])([2H])Oc1c(F)cccc1/C=C/C(=O)/C=C(O)/C=C/c1cccc(F)c1OC([2H])([2H])[2H]`: the growth with SK-MEL-2 melanoma is 101%; with EKVX NSCLC, 107%; in the experiment on SN12C renal, 93.4%; in the experiment on UO-31 renal it was 97.8%; in the experiment on TK-10 renal, 114%; in the experiment with ACHN renal it was 104%. The growth in the experiment with CAKI-1 renal is 103%; in the experiment with A498 renal, 109%; in the experiment on CCRF-CEM leukemia, 90.9%; with MOLT-4 leukemia, 77.7%; in the experiment with SR leukemia, 94.8%; in the experiment on RPMI-8226 leukemia, 99.2%. For the same compound, the growth is 87% in the experiment on OVCAR-8 ovarian; 104% in the experiment with OVCAR-5 ovarian; 89.1% in the experiment with OVCAR-4 ovarian; 117% in the experiment on SK-OV-3 ovarian; 101% in the experiment on IGROV1 ovarian; 108% in the experiment with OVCAR-3 ovarian. The growth is 112% with HS 578T breast and 92.4% in the experiment on NCI/ADR-RES ovarian.

`Cc1cc(N2CCOCC2)nc(N(CCCNc2ccnc3cc(Cl)ccc23)Cc2ccc3c(c2)OCO3)n1`: the growth is -18.5% (active) with SK-MEL-2 melanoma; 3.49% (active) in the experiment with EKVX NSCLC; 21% in the experiment with SN12C renal; -32.3% (active) with UO-31 renal; -66% (active) in the experiment on TK-10 renal; -86.2% (active) in the experiment on ACHN renal. Besides, the growth was 35.2% in the experiment with CAKI-1 renal; -31.5% (active) with A498 renal; -5.56% (active) in the experiment with CCRF-CEM leukemia; -36.2% (active) in the experiment on MOLT-4 leukemia; -29.2% (active) in the experiment on SR leukemia; -2.52% (active) with RPMI-8226 leukemia. Also, the growth was -52.4% (active) in the experiment with OVCAR-8 ovarian; 22.7% with OVCAR-5 ovarian; -37.9% (active) in the experiment on OVCAR-4 ovarian; 18.9% with SK-OV-3 ovarian; 4.36% (active) with IGROV1 ovarian; -88.6% (active) in the experiment on OVCAR-3 ovarian. Further, the growth with HS 578T breast is 9.54% (active); in the experiment on NCI/ADR-RES ovarian, -36.1% (active).

On to `CC1=C(C(=O)OCc2ccccc2)C(c2ccc3c(c2)OCO3)n2c(nc3ccccc32)N1` (stereo not given), for which the growth is 47.8% with SK-MEL-2 melanoma; 64.4% in the experiment with EKVX NSCLC; 47.6% in the experiment with SN12C renal; 51.1% in the experiment with UO-31 renal; 65.6% with TK-10 renal; 38.4% in the experiment on ACHN renal. Besides, the growth was 34.3% in the experiment on CAKI-1 renal; -10.2% (active) with A498 renal; 24.9% with CCRF-CEM leukemia; 37.1% with MOLT-4 leukemia; 9.81% (active) in the experiment on SR leukemia; 39.8% in the experiment on RPMI-8226 leukemia. Moreover, the growth with OVCAR-8 ovarian was 46.7%; in the experiment on OVCAR-5 ovarian, 64.4%; in the experiment on OVCAR-4 ovarian, 73.8%; with SK-OV-3 ovarian, 41.7%; in the experiment on IGROV1 ovarian, 41.4%; in the experiment with OVCAR-3 ovarian, 12.1%. Besides, the growth in the experiment on HS 578T breast is 0.752% (active); with NCI/ADR-RES ovarian, 23.2%.

As to `CS(=O)(=O)c1ccc(/C(=N/NC(N)=S)c2ccc(F)cc2)cc1`, the growth is 112% in the experiment on SK-MEL-2 melanoma; 92.5% in the experiment on EKVX NSCLC; 96.5% in the experiment on SN12C renal; 71.1% with UO-31 renal; 115% in the experiment on TK-10 renal; 100% in the experiment with ACHN renal. Besides, the growth in the experiment with CAKI-1 renal is 94.7%; in the experiment with A498 renal, 82.2%; with CCRF-CEM leukemia it was 92.9%; with MOLT-4 leukemia it was 103%; in the experiment on SR leukemia, 103%; in the experiment on RPMI-8226 leukemia, 99.5%. In addition, the growth in the experiment on OVCAR-8 ovarian was 103%; with OVCAR-5 ovarian it was 104%; in the experiment with OVCAR-4 ovarian, 104%; with SK-OV-3 ovarian, 112%; with IGROV1 ovarian, 101%; in the experiment with OVCAR-3 ovarian it was 108%. The growth with HS 578T breast and with NCI/ADR-RES ovarian was 102% each time.
